Source: PubChem BioAssay (NCI)
About 83,000 compounds went through this panel and 20% of them were active in at least one assay; those are over-represented in the sample as a whole.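 Plates (96-well) were seeded with cells, treated with compound at one concentration, and incubated for 48 hours before percent growth was determined.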 Calls of active or inactive are those of the source. The calls were made as follows: active = growth percent below 10; inactive = the rest.

Columns and labels:
Test in all cases: NCI-60 one-dose screen, 48 h (100 = growth as untreated, 0 = no growth, -100 = all killed)
Conditions in all cases: 10 µM unless noted
EKVX NSCLC = system: EKVX NSCLC
SN12C renal = system: SN12C renal
UO-31 renal = system: UO-31 renal
TK-10 renal = system: TK-10 renal
ACHN renal = system: ACHN renal
CAKI-1 renal = system: CAKI-1 renal
A498 renal = system: A498 renal
CCRF-CEM leukemia = system: CCRF-CEM leukemia
MOLT-4 leukemia = system: MOLT-4 leukemia
SR leukemia = system: SR leukemia

Measured: growth

CCN1CCN(c2cc(-c3cn[nH]c3-c3cc(C)cc(OC)c3)nc(-c3cccnc3)n2)CC1
active: SR leukemia 7.69%
inactive: EKVX NSCLC 106% | SN12C renal 85% | UO-31 renal 45.8% | TK-10 renal 105% | ACHN renal 73.7% | CAKI-1 renal 73.7% | A498 renal 15.1% | CCRF-CEM leukemia 84.5% | MOLT-4 leukemia 52%

Cc1[nH]n(C(N)=S)c(=O)c1N=Nc1ccc(F)c(Cl)c1
active: CCRF-CEM leukemia -8.05%
inactive: EKVX NSCLC 96.6% | SN12C renal 95.8% | UO-31 renal 73.9% | TK-10 renal 125% | ACHN renal 104% | CAKI-1 renal 103% | A498 renal 128% | SR leukemia 80.2%

O=c1[nH]c(=O)n(C2CC(O)C(CO)O2)cc1C(F)(F)F (configuration not stated)
active: CCRF-CEM leukemia -30.2% | SR leukemia -24.8%
inactive: EKVX NSCLC 86.6% | SN12C renal 28.6% | UO-31 renal 23.5% | TK-10 renal 64.8% | ACHN renal 24.6% | CAKI-1 renal 66.2% | A498 renal 42.3%

CNc1ccc(CSc2ccc(Cl)cc2)cc1
inactive: EKVX NSCLC 104% | SN12C renal 92.2% | UO-31 renal 58.3% | TK-10 renal 126% | ACHN renal 106% | A498 renal 87% | CCRF-CEM leukemia 33.3% | MOLT-4 leukemia 61.5% | SR leukemia 55.8%
active: CAKI-1 renal -3.51%

Oc1ccc(Cc2ccc(O)c(C3CC(c4ccc(Cl)cc4)=NN3)c2)cc1C1CC(c2ccc(Cl)cc2)=NN1 (configuration not stated)
inactive: SN12C renal 24.9% | TK-10 renal 21% | ACHN renal 16.5% | A498 renal 33.8%
active: EKVX NSCLC -6.4% | UO-31 renal -22.4% | CAKI-1 renal -49.4% | CCRF-CEM leukemia 8.95% | SR leukemia 3.43%

CCCC[N+](CCCC)=c1ccc2nc3c(C)cc(N(CC)CC)cc3sc-2c1
active: EKVX NSCLC 4.13% | SN12C renal -3.26% | UO-31 renal 0.703% | TK-10 renal 3.75% | ACHN renal -34.1% | CAKI-1 renal -2.5% | A498 renal -5.54% | CCRF-CEM leukemia -15.7% | SR leukemia -18.2%

CC(=O)NCCSC(=O)C(=O)SCCNC(C)=O
inactive: EKVX NSCLC 101% | SN12C renal 99.4% | UO-31 renal 95.7% | TK-10 renal 128% | ACHN renal 108% | CAKI-1 renal 105% | A498 renal 104% | CCRF-CEM leukemia 119% | MOLT-4 leukemia 112% | SR leukemia 114%

Cn1c(=O)c2c(nc(Br)n2CCC(=O)Nc2ccc(F)cc2)n(C)c1=O
inactive: EKVX NSCLC 108% | SN12C renal 106% | UO-31 renal 78.3% | TK-10 renal 103% | ACHN renal 102% | CAKI-1 renal 93.7% | A498 renal 98.2% | CCRF-CEM leukemia 99.5% | SR leukemia 107%

COc1ccc2[nH]cc(/C=C3/C(=O)Nc4ccc(Cl)cc43)c2c1
inactive: EKVX NSCLC 46.2% | SN12C renal 76.6% | UO-31 renal 65.7% | TK-10 renal 22.2% | ACHN renal 18.2% | CAKI-1 renal 26.6% | A498 renal 67.7% | CCRF-CEM leukemia 44.3% | MOLT-4 leukemia 39.9%
active: SR leukemia 2.51%

Cc1ccccc1-c1cc(Cc2ccccc2O)c(=O)[nH]n1
active: CCRF-CEM leukemia -49.5%
inactive: EKVX NSCLC 67% | SN12C renal 97.4% | UO-31 renal 71.1% | TK-10 renal 130% | ACHN renal 94.9% | CAKI-1 renal 88.8% | A498 renal 110% | MOLT-4 leukemia 86.7% | SR leukemia 92.5%

COc1cccc(-c2nnc(N)o2)c1
inactive: EKVX NSCLC 100% | SN12C renal 97.2% | UO-31 renal 97.1% | TK-10 renal 121% | ACHN renal 103% | CAKI-1 renal 98.4% | A498 renal 97.8% | CCRF-CEM leukemia 103% | MOLT-4 leukemia 110% | SR leukemia 124%

CCC1=C(c2ccc(OC)cc2)C(C)(C)Oc2cc(O)c(CN3CCCC3)cc21
active: SR leukemia 9.49%
inactive: EKVX NSCLC 85.2% | SN12C renal 77.8% | UO-31 renal 55.8% | TK-10 renal 94.3% | ACHN renal 82.6% | CAKI-1 renal 83.2% | A498 renal 59.5% | CCRF-CEM leukemia 69.2%

O=c1[nH]c(Cl)nc2c1cnn2-c1ccccc1
inactive: EKVX NSCLC 93.7% | SN12C renal 97.4% | UO-31 renal 73.2% | TK-10 renal 102% | ACHN renal 101% | CAKI-1 renal 61.6% | A498 renal 84.1% | CCRF-CEM leukemia 40.9% | MOLT-4 leukemia 47.6% | SR leukemia 32.1%

OC(CCC(O)(c1ccccc1)c1ccccc1)(c1ccccc1)c1ccccc1
inactive: EKVX NSCLC 58.8% | SN12C renal 88% | UO-31 renal 74.7% | TK-10 renal 107% | ACHN renal 100% | CAKI-1 renal 44.4% | A498 renal 60.2% | CCRF-CEM leukemia 33.5% | MOLT-4 leukemia 18.5% | SR leukemia 79.6%

COc1ccc2c(c1)C(=O)c1c-2c(OCCCN(C)C)nc2cc(Br)ccc12
active: UO-31 renal -34.7% | ACHN renal 3.65% | CCRF-CEM leukemia -27.6% | SR leukemia -21.3%
inactive: EKVX NSCLC 61.8% | SN12C renal 62.2% | TK-10 renal 76.7% | CAKI-1 renal 69.6% | A498 renal 76.3% | MOLT-4 leukemia 21.1%

c1coc([C@@H]2C[C@@H]3Cc4ccc5ccccc5c4N2O3)c1
inactive: EKVX NSCLC 103% | SN12C renal 108% | UO-31 renal 75% | TK-10 renal 88.6% | ACHN renal 107% | CAKI-1 renal 84.7% | A498 renal 90.2% | CCRF-CEM leukemia 79% | MOLT-4 leukemia 73.7% | SR leukemia 88.8%

O=C(Nc1ccc(Cl)cc1)c1cc2c(cc1O)[nH]c1ccccc12
active: TK-10 renal 4.83% | MOLT-4 leukemia -9.5% | SR leukemia 1.22%
inactive: EKVX NSCLC 10.8% | SN12C renal 20.1% | UO-31 renal 39.9% | ACHN renal 22.2% | CAKI-1 renal 10.2% | A498 renal 29.8% | CCRF-CEM leukemia 18.1%

COC(=O)CCC1=C(CC(=O)OC)C(C)=N/C1=C\c1[nH]c(-c2ccc[nH]2)cc1OC
inactive: EKVX NSCLC 61.5% | SN12C renal 38.7% | TK-10 renal 28.3% | ACHN renal 15.5% | CAKI-1 renal 24.7% | A498 renal 72.1%
active: UO-31 renal -25.3% | CCRF-CEM leukemia 2.36% | MOLT-4 leukemia -6.53% | SR leukemia -24.6%

S=C(c1ccccc1)N1CCN(c2cccc(Cl)c2)CC1
inactive: EKVX NSCLC 99.5% | SN12C renal 100% | UO-31 renal 93.2% | TK-10 renal 110% | ACHN renal 104% | CAKI-1 renal 88.7% | A498 renal 64.6% | CCRF-CEM leukemia 84.1% | MOLT-4 leukemia 85.2% | SR leukemia 82.4%

CC(C)C/C(=N\NC(=O)c1ccncc1)c1cc(Cl)ccc1O
active: CAKI-1 renal 3.32% | CCRF-CEM leukemia 7.99% | MOLT-4 leukemia 3.56% | SR leukemia 6.34%
inactive: EKVX NSCLC 25.7% | SN12C renal 26.3% | UO-31 renal 10.9% | TK-10 renal 15.4% | ACHN renal 13.3% | A498 renal 49.5%

COc1ccc(-c2nn(-c3ccccc3)cc2/C=C2\SC(=S)N(CCc3ccc(O)cc3)C2=O)cc1
inactive: EKVX NSCLC 84.6% | SN12C renal 81.9% | UO-31 renal 60% | TK-10 renal 94.2% | ACHN renal 87.5% | CAKI-1 renal 51.2% | A498 renal 62.6% | CCRF-CEM leukemia 76.5% | SR leukemia 75.8%

CC(O)c1nc2c(c(=O)n(C)c(=O)n2C)n1C (configuration not stated)
inactive: EKVX NSCLC 111% | SN12C renal 104% | UO-31 renal 91.1% | TK-10 renal 113% | ACHN renal 105% | CAKI-1 renal 89.2% | A498 renal 105% | MOLT-4 leukemia 117% | SR leukemia 125%

ClC1=C(Cl)C(Cl)=C(Cl)C1=Cc1ccc(Cl)cc1
inactive: SN12C renal 47.2% | ACHN renal 29% | A498 renal 27.2%
active: EKVX NSCLC -22.6% | UO-31 renal -56.9% | TK-10 renal 8.54% | CAKI-1 renal -63.5% | MOLT-4 leukemia 0.492% | SR leukemia -14.1%

C=CCCCCCCCCC(=O)[O][Sn]([CH2]CCC)([CH2]CCC)[CH2]CCC
active: EKVX NSCLC -55.1% | SN12C renal -82% | UO-31 renal -88.7% | TK-10 renal -92.2% | ACHN renal -99.6% | CAKI-1 renal -89.4% | A498 renal -97.3% | MOLT-4 leukemia 4.17% | SR leukemia 8.68%

COc1c(O)cc2oc3cc(O)c(CC=C(C)C)c(O)c3c(=O)c2c1C/C=C(\C)CCC=C(C)C
inactive: EKVX NSCLC 81.5% | UO-31 renal 58.3% | TK-10 renal 37.3% | ACHN renal 22.6% | CAKI-1 renal 79.3% | A498 renal 120%
active: SN12C renal -8.91% | MOLT-4 leukemia 6.16% | SR leukemia -18.2%

Cc1cc(NC(=O)Nc2cccc3ccccc23)no1
inactive: EKVX NSCLC 102% | SN12C renal 109% | UO-31 renal 89% | TK-10 renal 146% | ACHN renal 98.4% | CAKI-1 renal 104% | A498 renal 126% | MOLT-4 leukemia 106% | SR leukemia 81.2%

O=C(Nc1cccc2ccccc12)c1cc2c(cc1Br)OCO2
inactive: EKVX NSCLC 92.9% | SN12C renal 107% | UO-31 renal 99.2% | TK-10 renal 172% | ACHN renal 94.2% | CAKI-1 renal 101% | A498 renal 126% | MOLT-4 leukemia 91.5% | SR leukemia 71.5%
